KLF5 inhibitor – inhibitors of KLF5 expression; DLD-1 KLF5 promoter-luciferase reporter, luminescence; inhibition, % at 5 µM; hit rate 0.23% among 290,000; AID 1700;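 active = inhibition above a per-plate limit of that plate's mean compound inhibition plus 3 SD, cut at about 60% in these data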;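 also: 0% = DMSO wells and 100% = LY294002 at 200 µM; higher means less KLF5 promoter-driven luciferase light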
Jurkat NFkB inh – inhibitors of the PMA/ionomycin-induced NF-kB reporter in Jurkat cells | PMA/ionomycin-induced NF-kB luciferase reporter, luminescence | hit rate 0.53% among 330,000 | inhibition, % at 4 µM; in the data active = inhibition above about 50%
Mdm2-MdmX inh – disrupts the human Mdm2-MdmX interaction; O15151+Q00987; SaOS-2 split-luciferase Mdm2/MdmX complementation, luminescence; inhibition, % at 8 µM; hit rate 3% among 330,000; AID 485346;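 active = inhibition of at least 50% at 8 µM in the primary screen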
Target sequence (O15151 whole entry, looked up): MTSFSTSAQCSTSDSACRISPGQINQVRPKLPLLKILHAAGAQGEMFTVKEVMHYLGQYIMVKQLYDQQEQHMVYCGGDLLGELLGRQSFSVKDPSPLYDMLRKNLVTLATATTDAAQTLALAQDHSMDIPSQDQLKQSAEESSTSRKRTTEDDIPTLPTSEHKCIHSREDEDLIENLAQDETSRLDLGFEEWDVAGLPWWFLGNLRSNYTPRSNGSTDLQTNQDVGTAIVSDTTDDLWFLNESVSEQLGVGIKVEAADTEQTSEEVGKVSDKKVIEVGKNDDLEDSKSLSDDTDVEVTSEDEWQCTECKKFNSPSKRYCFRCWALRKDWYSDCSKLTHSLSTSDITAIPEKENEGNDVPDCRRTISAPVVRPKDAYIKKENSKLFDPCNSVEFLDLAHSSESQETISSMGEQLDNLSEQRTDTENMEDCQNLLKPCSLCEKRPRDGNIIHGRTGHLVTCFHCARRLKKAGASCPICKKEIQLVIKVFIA
Target sequence (Q00987 whole entry, looked up): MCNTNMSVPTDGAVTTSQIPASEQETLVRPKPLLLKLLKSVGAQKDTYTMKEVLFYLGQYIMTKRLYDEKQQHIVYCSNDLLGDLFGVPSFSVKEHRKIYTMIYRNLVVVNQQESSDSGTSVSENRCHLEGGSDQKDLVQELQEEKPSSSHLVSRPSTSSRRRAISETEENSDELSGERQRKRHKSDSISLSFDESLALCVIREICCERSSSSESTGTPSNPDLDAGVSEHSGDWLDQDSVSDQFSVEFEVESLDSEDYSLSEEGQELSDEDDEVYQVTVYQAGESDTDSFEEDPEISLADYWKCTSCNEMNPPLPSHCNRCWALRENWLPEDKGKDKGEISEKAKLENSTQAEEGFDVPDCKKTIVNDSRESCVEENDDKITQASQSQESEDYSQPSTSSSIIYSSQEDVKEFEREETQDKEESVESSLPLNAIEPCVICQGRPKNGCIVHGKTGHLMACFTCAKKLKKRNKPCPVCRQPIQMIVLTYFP
Gli-Sufu block – Gli-Sufu pathway antagonism. hit rate 0.74% among 340,000. inhibition, % at 5 µM. Sufu-KO-LIGHT fibroblasts, Gli luciferase reporter luminescence;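 active = inhibition above about 55%, limit read from the data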;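 also: 0% = DMSO-treated cells and 100% = wells with medium but no cells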
aSyn 5UTR inh – MLPCN primary screen, SNCA 5' untranslated region; alpha-synuclein 5'UTR reporter, inhibitor activity; inhibition, % (tested at 7.5 µM); hit rate 0.82% among 300,000; AID 1813; in the data active = inhibition above about 60%;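 also: H4 neuroglioblastoma cells stably carrying SNCA 5'UTR luciferase fusion; 0% = DMSO wells and 100% = positive control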
697 NFkB inh – inhibitors of the PMA/ionomycin-induced NF-kB reporter in 697 B cells | 697 B-cell NF-kB luciferase reporter, 16 h | inhibition, % at 4 µM | hit rate 0.33% among 330,000 | AID 435022; in the data active = inhibition above about 35%
Jurkat NFkB conf – lowers PMA/ionomycin-induced NF-kB signal in Jurkat cells | shares compounds with Jurkat NFkB inh | AID 435020 | hit rate 27% among 2,700 | Jurkat NF-kB luciferase, 16 h | inhibition, % at 4 µM;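 active = inhibition reaching about 45% at 4 µM in either replicate, limit read from the data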;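 also: plate controls were PMA/ionomycin stimulated DMSO wells for no effect and unstimulated DMSO wells for full effect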
Numbers without * were called inactive; / = no result shown. Most compounds without a hit are left out; they make up all but 4.1% or so of the library.

SMILES	KLF5 inhibitor	Jurkat NFkB inh	Mdm2-MdmX inh	Gli-Sufu block	aSyn 5UTR inh	697 NFkB inh	Jurkat NFkB conf
Cc1cc(NC(=O)CSc2nc(C(C)(C)C)nc3ccccc23)no1	11.3	56.6*	19.3	1.5	25.9	-61.6	19.8
CC(C)c1cccc(C(C)C)c1NC(=O)CNCc1ccccc1F	-21.8	0.5	-11.1	7.3	14.7	-11.4	/
CCCCNc1ncnc2[nH]ncc12	/	/	/	11.6	/	/	/
CCN(CC)S(=O)(=O)c1ccc(C)c(NC(=O)CNc2cccc(S(=O)(=O)N3CCOCC3)c2)c1	/	16.2	24.4	8.7	12.2	3.9	/
CCOCCCNC(=O)c1cc(C)nn1-c1ccccc1	-17.1	10.6	7.4	3.3	14.9	6.1	/
Cc1ccc(/C=N/Nc2cccc(C(=O)O)c2)s1	-94.2	-1.7	-112.6	-164.2	12.4	-133.4	/
COCCN(C(=O)C1CCCO1)c1c(N)n(CC(C)C)c(=O)[nH]c1=O (stereo not given)	/	3.9	-9.8	1.7	/	17.9	/
Cc1ccc(NS(=O)(=O)c2ccc(C(=O)NC3CCN(Cc4ccccc4)CC3)cc2)cc1	/	57.1*	34.8	15.3	/	15.5	58.8*
CCOC(=O)N1CCN(C(=O)C2CCCN(Cc3nc(-c4ccc(Cl)cc4)oc3C)C2)CC1 (stereo not given)	-38.4	58.8*	22.6	9.1	6.6	-12.3	54.6*
CCCCN(C)C(=S)Nc1ccsc1C(=O)OC	-14.3	-2.1	-11.3	6.7	-7.5	-14.1	/
O=C(COC(=O)c1ccccc1O)NC12CC3CC(CC(C3)C1)C2	/	-4.9	-8.0	1.5	/	-4.1	/
O=C(Nc1ccc2c(c1)OCO2)c1ccc(Cl)cc1Cl	-38.8	-156.6	-110.5	-151.4	-51.9	-210.6	-65.2
Cc1ccccc1C=Nc1ccccc1C(N)=O	23.1	53.8*	41.9	-2.5	-15.4	2.0	11.2
CCc1ccccc1NC(=O)C1CCN(S(C)(=O)=O)CC1	/	-4.3	4.5	5.8	2.5	-0.2	/
Cn1c(SCC(=O)N2CCOCC2)nc2c(c1=O)SCC2	-19.0	-10.0	-24.3	-0.9	-10.8	-31.4	/
CC(=O)NC12CC3CC(C1)CC(C(=O)N1CCN(c4ncccn4)CC1)(C3)C2	-31.5	15.4	0.1	3.8	12.0	-1.3	/
CSc1ncccc1C(=O)N1CCN(S(=O)(=O)c2cc(C)ccc2C)CC1	-9.3	3.5	17.7	1.9	15.1	14.1	/
O=C(Nc1nc2ccsc2c(=O)s1)c1ccc(Cl)cc1	-47.5	-198.9	-46.0	-63.2	-39.3	-143.5	-108.5
Cc1ccc(/C=N\NC(=O)c2ccc3c(c2)OCO3)o1	-59.2	-30.1	0.6	-29.3	-80.6	-37.9	/
CCOCC(=O)Nc1cc([N+](=O)[O-])ccc1OC	-9.7	-6.3	7.4	-3.9	-22.8	20.3	/
CC[n+]1c(/C=C2/C=C(C)CC(C)C2)sc2ccccc21 (stereo not given)	-25.3	-16.3	10.7	30.1	-40.7	-15.3	/
O=C(CCC1CCCCC1)NCCS(=O)(=O)N1CCN(c2ccccc2)CC1	/	8.4	27.5	-2.2	20.0	-1.2	/
Cc1ccc(N2CCN(CC(O)COc3ccccc3)CC2)cc1 (stereo not given)	-37.6	18.8	-13.2	1.1	9.6	9.6	/
ClCc1ncc(-c2ccc(Cl)cc2)o1	1.6	-6.1	8.2	-3.4	-2.8	33.8	/
Cc1ccc(O)c(NC(=O)CSc2ccc(Cl)cc2)c1	-33.8	69.3*	25.8	21.3	-177.1	-11.6	35.0
SMILES	KLF5 inhibitor	Jurkat NFkB inh	Mdm2-MdmX inh	Gli-Sufu block	aSyn 5UTR inh	697 NFkB inh	Jurkat NFkB conf
O=C(/C=C/c1ccc2ccccc2n1)N1CCN(c2ccccc2)CC1	-4.6	8.8	33.6	22.4	10.0	11.5	/
COc1ccc(OC)c(C2=NS(=O)(=O)N(C)C(C(=O)Nc3ccc(F)cc3F)=C2)c1	-32.2	4.7	-2.5	34.9	-4.4	-30.2	/
O=C1CN(C(=O)COc2ccc(Br)cc2)c2ccccc2N1	-0.2	8.1	18.6	-7.8	7.5	18.9	/
Clc1ccc2c(N/N=C/c3cccc(Br)c3)ccnc2c1	-3.0	/	/	-10.1	-17.9	/	/
Cc1ccc(N/C=C/c2onc(C)c2[N+](=O)[O-])cc1	-49.2	-221.1	-140.8	-115.4	-133.6	-243.3	7.9
O=C(Nc1ccc(N2CCCCC2)cc1)c1ccc(F)cc1	-115.8	-167.3	-68.8	-80.1	-79.7	-158.4	-82.8
COc1cccc(NC(=O)CSc2nnc(-c3ccc(C)cc3)o2)c1	-172.3	-185.2	-278.9	-22.4	-114.5	-30.4	-23.9
O=c1[nH]ncn1-c1ccccc1C(F)(F)F	12.2	-2.2	-3.5	6.7	-9.7	10.0	/
CCc1sc(C(=O)NCCCn2ccnc2)cc1Br	-34.8	1.4	14.7	-2.9	30.6	-10.9	/
COc1ccc(C(C(=O)NC2CCCCC2)N(Cc2cccnc2)C(=O)c2snc(C(N)=O)c2N)cc1 (stereo not given)	-4.5	-4.9	-23.9	3.2	1.6	4.6	/
COc1ccc(CCN2C(=O)C3C4C=CC(C3C2=O)C2C(=O)N(CCc3ccc(OC)c(OC)c3)C(=O)C42)cc1OC (stereo not given)	-12.8	59.1*	8.0	8.2	4.8	21.1	55.5*
O=C(c1ccc(Br)cc1)N1CCC(C(=O)N2CCN(Cc3ccccc3)CC2)CC1	4.0	2.5	25.5	10.3	24.5	-14.7	/
O=C(NCc1ccco1)C1CC(c2ccc(C(F)(F)F)cc2)=NO1 (stereo not given)	/	50.2*	12.9	15.7	-36.1	1.1	19.4
O=c1[nH]cnc(O)c1C(c1ccc([N+](=O)[O-])cc1)c1c(O)nc[nH]c1=O	-31.6	4.5	13.6	32.4	12.7	8.4	/
COc1ccc(NC(=O)C(=O)NCC(c2ccco2)N2CCc3ccccc32)cc1 (stereo not given)	/	64.1*	18.5	17.5	84.9*	-66.2	12.4
Cc1ccc(NC(=O)/C=C\C(=O)NCC(=O)O)cc1	-2.9	-5.5	-20.4	-0.9	32.9	-8.7	/
CC(=O)NS(=O)(=O)c1ccc(NC(=S)NC(=O)CC(C)C)cc1	-48.5	-9.1	5.8	0.4	1.0	-0.7	/
COc1cccc(NC(=S)Nc2cc(C(=O)O)ccc2N2CC3CC(C2)c2cccc(=O)n2C3)c1 (stereo not given)	-38.6	-21.5	-21.9	-3.8	-94.8	-2.2	/
Cc1oc(=O)c(NC(=O)c2ccccc2)cc1C(N)=O	-18.2	-13.4	-8.6	16.8	1.1	-5.0	/
CCc1ccc(Nc2ncc3c(n2)CC(c2ccc(OC)cc2)CC3=O)cc1 (stereo not given)	-8.4	-7.1	21.9	-11.7	15.4	-5.4	/
O=C(/C=C/c1ccco1)Nc1ccc2c(c1)OCCO2	-93.7	-159.7	-133.1	-131.9	/	-208.5	-58.2
O=S(=O)(O)c1cc(O)c2c(O)c(N=Nc3cc(Cl)ccc3O)c(S(=O)(=O)O)cc2c1	-10.4	21.8	35.9	16.5	44.7	3.5	/
CCOc1ccccc1NC(=S)N1CCN(c2cccc(OC)c2)CC1	-46.7	19.0	6.4	32.8	-2.9	-0.5	/
COc1cccc(C(=O)/C=C/Nc2cccc(O)c2)c1	3.4	-198.5	-256.5	-32.3	-86.7	-62.4	-181.9
